From PubChem BioAssay (NCI)
About 83,000 compounds went through this panel and 20% of them were active in at least one assay; those are over-represented in the sample as a whole.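 Results are percent growth after 48 hours of single-concentration exposure. 100 means growth as in untreated cells, lower positive values show inhibition; negative values down to -100 show cell death.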 Calls of active or inactive are those of the source. The calls were made as follows: active = growth percent below 10; inactive = the rest.

Legend:
Assay in all cases: NCI-60 one-dose screen, 48 h (100 = growth as untreated, 0 = no growth, -100 = all killed)
Details in all cases: 10 µM
[1] = tested on: DU-145 prostate
[2] = tested on: K-562 leukemia
[3] = tested on: MDA-MB-231 breast
[4] = tested on: RXF 393 renal
[5] = tested on: SF-268 CNS
[6] = tested on: SF-295 CNS
[7] = tested on: SF-539 CNS
[8] = tested on: UACC-257 melanoma
[9] = tested on: M14 melanoma
[10] = tested on: MALME-3M melanoma

Measured: growth

COc1ccc(Cn2cc3c(c2-c2cc(OC)c(OC)c(OC)c2)CCc2cnoc2-3)cc1[N+](=O)[O-]
inactive: [1] 10.1% | [2] 15.3% | [3] 25.6% | [4] 10.5% | [5] 47.6% | [8] 78.1% | [9] 11.4%
active: [6] -15.3% | [7] -10.5%

O=C(NNC(=O)c1ccncc1)Nc1ccc([N+](=O)[O-])cc1
inactive: [1] 105% | [2] 75.8% | [3] 109% | [4] 124% | [5] 106% | [6] 99.1% | [7] 94% | [8] 116% | [9] 116%

O=C(OCC1OC(n2cc(C(F)(F)F)c(=O)[nH]c2=O)CC1OC(=O)c1ccc([N+](=O)[O-])cc1)c1ccc([N+](=O)[O-])cc1 (stereo not drawn)
active: [9] -17.6%
inactive: [1] 30.3% | [2] 62% | [3] 95.3% | [4] 80.3% | [5] 55.6% | [6] 63.5% | [7] 18.3% | [8] 38.4%

CCOc1nc(-c2ccccc2)cc2c(O)c(C(=O)NCCCO)[nH]c(=O)c12
inactive: [1] 100% | [2] 111% | [3] 102% | [4] 63.2% | [5] 103% | [6] 77.5% | [7] 93.9% | [8] 122% | [9] 94.4%

CC(=O)OC1Oc2ccccc2-c2oc(=O)c(-c3cc(=O)oc4cc(O)ccc34)cc21 (stereo not drawn)
inactive: [1] 78.3% | [2] 33.2% | [10] 68.9% | [3] 86.3% | [5] 97.1% | [6] 73.6% | [7] 89% | [8] 80.1% | [9] 72.1%

O=C(O)c1cc(C(F)(F)F)cc(C(F)(F)F)c1
inactive: [1] 116% | [2] 95.2% | [3] 104% | [4] 105% | [5] 106% | [6] 102% | [7] 105% | [8] 101% | [9] 91.1%

CCOC(=O)C(CCC1=NC(C)(C)CC(C)O1)C(=O)OCC (stereo not drawn)
inactive: [1] 10.4% | [2] 85% | [3] 106% | [4] 85% | [5] 98% | [6] 74.5% | [7] 102% | [8] 105% | [9] 84%

Cc1ccc(S(=O)(=O)N2CCc3ccccc3CC2)cc1
inactive: [1] 84.1% | [2] 63.9% | [3] 83.7% | [4] 80.3% | [5] 97.5% | [6] 73% | [7] 97% | [8] 52.7% | [9] 80.6%

Cc1cn(C(=O)/C(Cl)=C(/Cl)C(=O)O)c2ccccc12
inactive: [1] 113% | [2] 97.9% | [3] 96.3% | [4] 112% | [5] 103% | [6] 112% | [7] 111% | [8] 111% | [9] 99.7%

C=CCn1ccc(=O)nc1SC
inactive: [1] 117% | [2] 103% | [3] 109% | [4] 129% | [5] 108% | [6] 107% | [7] 105% | [8] 102% | [9] 104%

CCOC(=O)C(=O)Cc1cccnn1
inactive: [1] 113% | [2] 110% | [3] 96.4% | [4] 102% | [5] 113% | [6] 139% | [7] 92.4% | [8] 96.2% | [9] 103%

Oc1ccc(Cn2cc3c(c2-c2ccccc2)CCc2cnoc2-3)cc1
inactive: [1] 106% | [2] 70% | [3] 81.5% | [4] 110% | [5] 106% | [6] 82% | [7] 94.5% | [8] 92.2% | [9] 89.5%

COc1ccc(C2=Cc3ccc(OC(C)=O)cc3OC2)cc1
inactive: [1] 90.2% | [2] 72.3% | [3] 52.5% | [4] 94.7% | [5] 87.9% | [6] 104% | [7] 85.7% | [8] 99.7% | [9] 122%

COc1cc(-c2n/c(=C\c3c(O)[nH]c4ccccc34)cc3c2=Nc2ccccc2-3)cc(OC)c1OC
inactive: [1] 11.5% | [3] 10.8% | [5] 19.3% | [8] 56.2%
active: [2] 6.57% | [4] -22.3% | [6] 8.6% | [7] 1.21% | [9] -5.09%

COC(=O)CCCCCCCCC(C)c1ccc(C(C)=O)cc1 (stereo not drawn)
inactive: [1] 108% | [2] 92.3% | [3] 119% | [4] 111% | [5] 104% | [6] 92.1% | [7] 101% | [8] 119% | [9] 121%

C=CCNCCCN1C(=O)c2ccc3c4c(ccc(c24)C1=O)C(=O)N(CCCNCC=C)C3=O
active: [1] -94.8% | [2] 0.431% | [3] 1.35% | [4] -94.1% | [5] -22.1% | [6] -76.9% | [7] -88.7% | [8] -84% | [9] -84.8%

O=[N+]([O-])c1ccc2c(c1)Cc1cc(I)ccc1-2
inactive: [1] 116% | [2] 95.6% | [3] 102% | [4] 101% | [5] 103% | [6] 82.5% | [7] 116% | [8] 108% | [9] 101%

COc1ccc(C(=O)n2nc(CC(=O)NCc3ccccc3)nc2N)cc1
inactive: [1] 115% | [2] 95.7% | [3] 96.2% | [4] 118% | [5] 108% | [6] 108% | [7] 112% | [8] 105% | [9] 101%

CCCCCN(CCCCC)C(C)C(O)c1ccc2cc(Cl)c3ccccc3c2c1 (stereo not drawn)
inactive: [1] 109% | [2] 81.4% | [3] 92.7% | [4] 97.5% | [5] 102% | [6] 82.7% | [7] 104% | [8] 97.7% | [9] 93.1%

O=C(c1ccccc1)C(Sc1ccccc1)c1ccccc1 (stereo not drawn)
inactive: [1] 29.7% | [2] 84.5% | [3] 89.2% | [4] 80.7% | [5] 92.6% | [6] 113% | [7] 99.5% | [8] 98.8% | [9] 94.5%

CCN(CC)CC(O)CNc1ccnc2cc(Cl)c(Cl)cc12 (stereo not drawn)
inactive: [1] 92.6% | [2] 77.7% | [3] 60% | [4] 81.5% | [5] 83.2% | [6] 97.9% | [7] 95.5% | [8] 101% | [9] 106%

CC[C@@]1(C(N)=O)CC2C=CC1C2 (stereo partly drawn)
inactive: [1] 113% | [2] 92.6% | [3] 109% | [4] 112% | [5] 119% | [6] 110% | [7] 111% | [8] 118% | [9] 102%

Oc1[nH]c2ccccc2c1/C=c1/cc2c(c(-c3ccc(C(F)(F)F)cc3)n1)=Nc1ccccc1-2
inactive: [1] 62.5% | [2] 22.8% | [3] 45.6% | [4] 56.1% | [5] 79.1% | [6] 37% | [7] 83.5% | [8] 82.4% | [9] 33.5%

CC(C)/C(=N/O)c1ccccc1
inactive: [1] 114% | [2] 104% | [3] 99.8% | [4] 121% | [5] 112% | [6] 103% | [7] 94.6% | [8] 109% | [9] 109%

O=C(/C=C/c1nnc2n(Cc3ccccc3)c(=O)c3c4c(sc3n12)CCCC4)c1ccccc1
inactive: [1] 121% | [3] 106% | [4] 98.3% | [5] 75.5% | [6] 40.4% | [7] 99.6% | [8] 86.5% | [9] 92.7%
active: [2] 5.09%

COc1cc(-c2nc(-c3nnc(-c4cccnc4)o3)c3ccccn23)cc(OC)c1OC
inactive: [1] 114% | [2] 95.4% | [3] 97.7% | [4] 115% | [5] 95.7% | [6] 79.5% | [7] 107% | [8] 104% | [9] 110%

N#CC1C=Cc2c(ccc3ccccc23)N1C(=O)c1ccccc1 (stereo not drawn)
inactive: [2] 17.2% | [3] 24.4% | [5] 27.2% | [8] 70.3%
active: [1] -2.67% | [4] 5.17% | [6] -19.4% | [7] -7% | [9] 7.78%

CCOc1nc(-c2ccccc2)cc2c(O)c(C(=O)NC(C)C)[nH]c(=O)c12
inactive: [1] 107% | [2] 95% | [3] 106% | [4] 78.1% | [5] 105% | [6] 89.9% | [7] 99.3% | [8] 84.8% | [9] 101%

COc1ccc2c(c1)/C(=C/c1cc(OC)c(OC)c(OC)c1)C(=O)N2C
active: [1] -0.621% | [2] 0.985% | [4] -60.8% | [5] 0.418% | [6] -30.1% | [7] -22% | [8] -6.05% | [9] 8.46%
inactive: [3] 20.9%

CC(=O)Nc1nc(C)c(C(=O)N/N=C/c2cccn2C)s1
inactive: [1] 106% | [2] 54.3% | [3] 102% | [4] 119% | [5] 95.9% | [6] 114% | [7] 103% | [8] 120% | [9] 115%

CCN(CC)CC(O)Cc1ccc(OC)cc1 (stereo not drawn)
inactive: [1] 115% | [2] 101% | [3] 105% | [4] 106% | [5] 114% | [6] 109% | [7] 97.4% | [8] 113% | [9] 116%

CCOc1nc(-c2ccccc2)cc2c(O)c(C(=O)N/N=C/c3ccc(OC)cc3)[nH]c(=O)c12
active: [4] 6.86%
inactive: [1] 122% | [2] 74.4% | [3] 126% | [5] 112% | [6] 91% | [7] 93.2% | [8] 130% | [9] 110%
